Laboratory results: PubChem BioAssay AID371 (SRMLSC, 2006)
The campaign covered roughly 3,300 compounds. About 280 (8.5%) were called active.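 How the source made its calls: active means mean growth inhibition over the two runs of 50% or more; inactive means mean growth inhibition under 50%.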 For the sample, actives were picked, then their nearest neighbours and some compounds at random.

Assay: A549 NSCLC cell proliferation inhibitors – ATP luminescence, human non-small cell lung line, primary screen (AID 371);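 further: compound exposure lasted 72 h before the ATP read; 0% = untreated cell signal and 100% = no luminescence left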
Details: at 10 µM, stronger effect = higher value

Growth inhibition, active:
CCn1cc(C(=O)NCCc2ccccc2)c(=O)c2cc(F)c(N3CCN(C)CC3)cc21 89.8%
N#Cc1c(NCCN)nc(NCc2ccccc2)c2c1CCN(Cc1ccccc1)C2 91.8%
CCCCOc1ccc(C(=O)OC2CC(C)N(C)CC2C)cc1 (stereo not drawn) 90%
Cc1cc(C)cc(-n2c3nc4ccccc4nc3c3c(=O)n(Cc4ccco4)cnc32)c1 72.2%
Oc1c(I)cc(I)c2cccnc12 74.1%
Cn1c(NCC(O)c2ccccc2)nc2c1c(=O)n(Cc1ccc(Cl)cc1)c(=O)n2C (stereo not drawn) 71.7%
COCc1cc(=O)[nH]c(Nc2nc3ccccc3o2)n1 66.6%
c1ccc(-c2ccc(C(c3ccccc3)n3ccnc3)cc2)cc1 (stereo not drawn) 78.7%
CCOC(=O)C1=C(C)NC(C)=C(C(=O)OC)C1c1cccc(Cl)c1Cl (stereo not drawn) 79.5%
N#CC1=C2SCC(O)(c3ccccc3)N2C(=O)CC1c1ccccc1 (stereo not drawn) 61.5%
CCCCc1nc(NCCNC(=O)c2ccco2)c(C#N)c2c1CSC(C)(C)C2 56.1%
O=C(NC1CCCCC1)N1CCSC1=Nc1ccccc1 83.3%
N=c1c(C(=O)NCc2ccccc2)cc2c(=O)n3ccccc3nc2n1Cc1ccco1 90.5%
COc1ccc(C2=Nn3c(nnc3-c3ccccn3)SC2)cc1 50.1%
Fc1ccc2[nH]c3c(N4CCN(Cc5ccc6c(c5)OCO6)CC4)ncnc3c2c1 83.3%
O=c1[nH]c2ccccc2n1CCCN1CCN(C(c2ccccc2)c2ccccc2)CC1 90.4%

Growth inhibition, inactive:
CC(C)(C)c1cc(-c2ccco2)c(C#N)c(SCC#N)n1 5.39%
CC(O)CNc1nc2c(c(=O)n(C)c(=O)n2C)n1Cc1cccc(C(F)(F)F)c1 (stereo not drawn) 22.2%
CCOC(=O)c1oc2cc(O)cc(C)c2c(=O)c1-c1cscn1 4.18%
c1ccc2[nH]c(-c3cscn3)nc2c1 5.76%
Cc1ccc(S(=O)(=O)N2CCN(c3nc(C(C)C)c4c(c3C#N)CC(C)(C)OC4)CC2)cc1 29.3%
COc1cc(C2C(C(C)=O)=C(O)C(=O)N2c2ccc(Br)cn2)ccc1O (stereo not drawn) 3.52%
O=c1[nH]nc2n1CCCCC2 2.49%
COc1ccc(N2CC(=O)N(c3ccc(OC)c(OC)c3)CC2=O)cc1OC -2.72%
CC1CC(C(F)(F)F)n2ncnc2N1 (stereo not drawn) 2.4%
Nn1c(SCC(=O)Nc2ccc3c(c2)OCCO3)nnc1C(F)(F)F 14.6%
CCOC(=O)CSC1=C(C#N)C(c2ccc(C)cc2)C(C(=O)OC)C(=O)N1 (stereo not drawn) 8.41%
CC(C)Oc1ccc(Cc2c(O)nc(NCCCN(C)C)[nH]c2=O)cc1 -4.15%
COc1cccc(-c2nnc3sc(-c4ccco4)nn23)c1 11.9%
Brc1ccc(-c2cnnc(N3CCCC3)n2)cc1 24%
CCCSc1nnc(NC(=O)Nc2ccccc2)s1 45.3%
O=C(NC1CCCCC1)[C@H](O)[C@@H](O)C(=O)NC1CCCCC1 -22.3%
COc1ccc(/C=N/n2cncn2)cc1COc1ccc(NC(C)=O)cc1 5.25%
Nc1nc(Cl)nc2c1ncn2[C@@H]1O[C@H](CO)[C@@H](O)[C@H]1O 33.3%
NS(=O)(=O)c1ccc(C(=O)O)cc1 -6.06%
Cc1nc(-c2c(-c3ccc(O)cc3O)noc2C(F)(F)F)cs1 41.5%
Cc1c(NC(=O)C(CC(=O)O)NCc2ccco2)c(=O)n(-c2ccccc2)n1C (stereo not drawn) 5.55%
COc1cc(NC2=CC(=O)CC(C)(C)C2)cc(OC)c1OC 3.91%
COC(=O)CSC1=C(C#N)C(=O)NC2(CCCCC2)S1 7.6%
C=CCOn1c(=O)c(-c2cc3ccccc3o2)[n+]([O-])c2ccccc21 8.84%
COc1ccccc1-n1c(=O)c2c3c(sc2n2c(SC)nnc12)CCC3 6.85%
Cc1ccc2[nH]c3c(c2c1)CCCC3C(N)=O (stereo not drawn) 0.63%
N#CCCn1cnc2c(=S)nc[nH]c21 5.6%
O=C(Nc1ccc2c(c1)OCO2)c1cncc(Br)c1 4.86%
Cc1ccc(-n2ncc3c(NCCCOC(C)C)ncnc32)c(C)c1 21.4%
COc1ccc(-n2c(SCC(N)=O)nc3sc4c(c3c2=O)CCN(C)C4)cc1 8.23%
COC(=O)c1c(C)[nH]c(C(=O)OCc2ccc(F)cc2)c1C 13%
c1ccc(-n2c(Cc3cccnc3)nc3cnccc32)cc1 -4.36%
COC(=O)C(NC(=O)c1ccco1)(Nc1ccc(Br)cn1)C(F)(F)F (stereo not drawn) 22.7%
CCCCOc1ccccc1C(=O)NCCCC(=O)O -2.38%
COc1ccc(CN(C#N)c2nc(SC)nc(N(C)C)n2)cc1 32.9%
CCN(CC)CCNC(=O)c1ccccc1N 2.63%
COc1cc(-c2nn3c(-c4cccnc4)nnc3s2)cc(OC)c1OC 14%
CCn1c(SCC(=O)Nc2ccccc2C(=O)OC)nnc1-c1ccc(N)cc1 -4.2%
Cc1nnc(N2CCCCC2)c2ccccc12 8.14%
Cc1c(C)n(C(=O)CSc2nccn2C)c2ccccc12 -7.69%
CCN(CC)CCCN1C(=O)C(=O)/C(=C(/O)c2ccccc2)C1c1cc(OC)ccc1OC (stereo not drawn) 6.35%
COc1cccc(NC(=O)C2CC(=O)n3cnnc3S2)c1 (stereo not drawn) -2.07%
COc1ccc(-c2cc(=O)[nH]c(=O)[nH]2)cc1 1.67%
Cn1c(=O)c2c(nc(NCc3ccco3)n2Cc2ccccc2Cl)n(C)c1=O 2.6%
CCOC(=O)CNC(=O)CNC(=O)c1ccc(OC)cc1 2.92%
Cn1ncc2c(Nc3ccccc3Br)ncnc21 4.98%
CCCc1cc(=O)oc2c(CN3CCN(C)CC3)c(O)c(Cl)cc12 1.1%
COCCCN1C(=O)C(O)=C(C(=O)c2ccco2)C1c1ccc(Br)cc1 (stereo not drawn) 2.73%
CN(C)CCCOC(=O)C1c2ccccc2Oc2ccccc21 8.41%
Cc1nnc2n(-c3ccccc3)c(=O)c3c4c(sc3n12)COC(C)(C)C4 -0.59%
COc1ccccc1C1/C(=C(/O)c2ccc(C)cc2)C(=O)C(=O)N1CCN1CCOCC1 (stereo not drawn) 2.55%
COC(=O)CSc1nc2c(c(=O)n(C)c(=O)n2C)n1CCC(C)C -2.98%
COc1ccc(C2C(C#N)=C(SC)NC3=C2C(=O)CC(C)(C)C3)cc1 (stereo not drawn) 11.2%
N#C/C(C(=O)NCc1ccco1)=C1/SC(Cc2ccc(Cl)cc2)C(=O)N1c1ccccc1 (stereo not drawn) 5.74%
CCOC(=O)c1c(NC(=O)CCN2CCOCC2)sc2c1CC(C)(C)OC2 5.84%
Cc1cccc(OCC(=O)NCC(=O)n2nc(C)cc2C)c1 1.47%
CCc1c(C(=O)O)[nH]c2ccc(Br)cc12 6.3%
CCOC(=O)c1c(CN2CCCCC2)oc2ccc(OC)cc12 5.15%
CCOC(=O)c1ccc(NCC(O)COc2ccccc2)cc1 (stereo not drawn) 31.1%
CC1(C)SC2[C@H](NC(=O)C(NC(=O)N3CCNC3=O)c3ccccc3)C(=O)N2C1C(=O)O (stereo partly drawn) 3.08%
Cc1cccc(OCc2nc(C)cc(=O)[nH]2)c1 1.95%
O=C(c1cccc(Cl)c1)N1CCN(C(=O)c2ccccc2F)CC1 0.26%
CC(=O)Oc1ccc2c(C)cc(=O)[nH]c2c1 10.7%
O=C(C1=C(O)C(=O)N(CCN2CCOCC2)C1c1cccnc1)c1cc2ccccc2o1 (stereo not drawn) 3.18%
CCCCc1nc2n[nH]c(N)c2c2c1CCCC2 12.1%
COC(=O)c1sc(NC(=O)c2oc3ccccc3c2C)nc1C 33.4%
Cn1c(NCc2cccnc2)nc2c1c(=O)n(Cc1ccccc1F)c(=O)n2C 18.8%
Cc1cc(C)n(S(=O)(=O)Cc2ccccc2)n1 6%
COC(=O)CC1=C(C(=O)OC)C(c2ccncc2)C(C#N)=C(N)O1 (stereo not drawn) 3.31%
CCOc1ccc(S(=O)(=O)N(C)CCO)cc1-c1nc2c(C(C)(C)C)nn(C)c2c(=O)[nH]1 22%
COn1c(=S)[nH]c2ccccc2c1=O 3.49%
Cc1cc(=O)n2[nH]cnc2n1 4.42%
COc1cccc(C(=O)OCCN(C)C(C)(C)C)c1 0.03%
O=C1CC(N(O)C2CC(=O)N(Cc3ccccc3)C2=O)C(=O)N1Cc1ccccc1 (stereo not drawn) 9.01%
Cc1ccc(C(=O)NCC(C)(C)O)cc1 4.92%
COCCCNC(=O)c1c(N)n(/N=C/c2cccnc2)c2nc3ccccc3nc12 4.43%
O=C1C2ON(c3ccccc3)C(c3ccncc3)C2C(=O)N1c1ccccc1 (stereo not drawn) -3.79%
CN(C)C(CN1C(=O)C2CC=CCC2C1=O)c1cn(C)c2ccccc12 (stereo not drawn) -4.21%
CC(C)C1Cc2c(sc3c2c(=O)n(Cc2ccccc2)c2nncn32)CO1 (stereo not drawn) 25.2%
CCC(=O)Oc1oc(-c2ccccc2)nc1C=Nc1ccccc1OC 48.5%
CCn1cc(/C=N/O)c(C)n1 -8.38%
CN(C)CCC=C1c2ccccc2CCc2ccccc21 26.6%
